Most compounds without a hit are left out; they make up all but 7% or so of the library.
rCAG binder: binders of r(CAG) RNA repeats, primary screen, biochemical, fluorescence; hit rate 1.3% among 370,000; inhibition, % at 3 µM; r(CAG) RNA repeat, TO-PRO-1 dye displacement fluorescence;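 active = inhibition above the plate cutoff, the mean of all test compounds on that plate plus 3 SD, cut at about 35% in these data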;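 also: 0% = DMSO alone and 100% = 100 µM mitoxantrone as full dye displacement; higher means more dye released from RNA so lower well fluorescence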
NR3A LBD binder: binders of NR3A ligand-binding domain, primary screen, biophysical, differential scanning fluorimetry, uHTS; Glutamate receptor ionotropic, NMDA 3A (GRIN3A) ligand-binding domain; NR3A LBD differential scanning fluorimetry, Tm shift; 0% = protein alone, 100% = glycine-bound protein; Tm shift relative to glycine control, % at 25 µM; hit rate 2.5% among 340,000;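 active = melting temperature shift of at least 10% of the positive control shift, at one fixed dose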
KLK7 zymogen act: proKLK7 zymogen activators, primary screen, biochemical, fluorescence intensity | Kallikrein-7 (Homo sapiens), P49862 | purified proKLK7, EDANS-DABCYL substrate fluorescence; 100% is mature enzyme control, 0% vehicle | activation, % at 7 µM | hit rate 0.9% among 370,000 | AID 652039, 2013;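 active = activation above the mean of all tested compounds plus 3 SD, computed per campaign excluding outliers beyond control limits, cut at about 13% in these data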
ADAM17 inh: ADAM17 inhibitors, primary screen, biochemical, QFRET; inhibition, % at 6.95 µM; AID 720648, 2013; recombinant ADAM17, EDANS/DABCYL FRET peptide cleavage; hit rate 0.83% among 370,000;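 active = inhibition above the mean of compounds lying between control limits plus 3 SD, set per campaign, cut at about 8.5% in these data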;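 also: 0% = DMSO-only wells as the low control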
Target sequence (P78536 215-824 limits assumed): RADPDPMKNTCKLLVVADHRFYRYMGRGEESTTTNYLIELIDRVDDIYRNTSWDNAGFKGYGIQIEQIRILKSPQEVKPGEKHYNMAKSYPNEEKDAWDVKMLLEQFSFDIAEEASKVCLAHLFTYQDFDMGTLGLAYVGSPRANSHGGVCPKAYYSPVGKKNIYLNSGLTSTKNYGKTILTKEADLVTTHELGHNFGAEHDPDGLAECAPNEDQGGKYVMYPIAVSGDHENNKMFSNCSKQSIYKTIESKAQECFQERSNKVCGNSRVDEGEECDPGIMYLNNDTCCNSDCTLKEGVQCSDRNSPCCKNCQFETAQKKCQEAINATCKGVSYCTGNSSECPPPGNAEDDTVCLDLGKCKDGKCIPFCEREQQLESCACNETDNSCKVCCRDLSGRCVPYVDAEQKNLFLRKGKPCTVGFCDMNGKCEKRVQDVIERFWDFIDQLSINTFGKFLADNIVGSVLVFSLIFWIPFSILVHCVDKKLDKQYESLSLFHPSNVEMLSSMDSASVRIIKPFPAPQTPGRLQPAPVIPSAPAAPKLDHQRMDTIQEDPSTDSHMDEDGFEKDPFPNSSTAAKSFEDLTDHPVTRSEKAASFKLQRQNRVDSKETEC
ADAM10 inh: human ADAM10 inhibitors, primary screen, biochemical, QFRET, HTS; Disintegrin and metalloproteinase domain-containing protein 10 (Homo sapiens), O14672; hit rate 0.62% among 370,000; recombinant ADAM10, EDANS/DABCYL FRET peptide cleavage, 3 h; inhibition, % at 7 µM;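 active = inhibition above a per-campaign cutoff equal to the mean of compounds falling between control-based bounds plus 3 SD, cut at about 20% in these data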;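 also: 0% = DMSO wells while the 100% control is not disclosed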
AHR act: AHR activators, primary screen, cell-based, luminescence, luciferase reporter, human. Aryl hydrocarbon receptor (Homo sapiens), P35869. AHR-responsive luciferase reporter cells. hit rate 2.5% among 320,000. AID 2796, 2010. activation, % at 5 µM; in the data active = activation above about 47%;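 also: 0% = vehicle wells and 100% = reference agonist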
KLK7 act conf: proKLK7 zymogen activators, confirmation, biochemical, fluorescence intensity, triplicate. shares compounds with KLK7 zymogen act. purified proKLK7, EDANS-DABCYL substrate fluorescence; scaled: vehicle 0, mature enzyme 100. activation, % at 7 µM. hit rate 68% among 3,200;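 active = activation, as change over the incubation, above the mean of all tested compounds plus 3 SD, cut at about 13% in these data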
EDANS-DABCYL int: EDANS-DABCYL substrate optical interference, artefact control for kallikrein-7 zymogen activator project, biochemical, fluorescence intensity, high throughput. shares compounds with KLK7 zymogen act. AID 686952, 2013. activation, % at 7 µM. hit rate 80% among 3,200. no enzyme, 4 h; solvent 0%, active enzyme control 100%;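 active = activation above the all-compound mean plus 3 SD, ignoring values outside control-based bounds, cut at about 4.8% in these data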;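 also: value is the 4 h activation minus the activation read at time zero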
K7 EDANS ctr: optically interferes with EDANS-DABCYL fluorescence, kallikrein-7 activator counter-screen; shares compounds with KLK7 zymogen act; EDANS-DABCYL peptide fluorescence interference, no enzyme; EC50, µM; hit rate 20% among 250; AID 720493;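 active = compounds that raise the fluorescence signal in this interference counterscreen, with EC50 at or below 10 µM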;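 also: intact quenched peptide substrate alone read at 355 nm excitation and 520 nm emission; signal is fluorescence gain from T0 to T4 after four hours at room temperature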
Starred values were filed as active, the others as inactive; i = inactive; . = not tested or not shown.

SMILES | rCAG binder | NR3A LBD binder | KLK7 zymogen act | ADAM17 inh | ADAM10 inh | AHR act | KLK7 act conf | EDANS-DABCYL int | others
CSc1ccc(/C=C/C(=O)N2CCCN(C)CC2)cc1 | -5 | 1 | 17* | -103 | -302 | 8 | 3 | 5.9*
Cn1c(=O)c2c(-c3ccccc3)n(-c3cc([N+](=O)[O-])ccc3O)cc2n(C)c1=O | 9 | . | 0 | -5 | -4 | . | . | .
CC(C)(C)C1=Nn2c(nnc2-c2ccc(C(C)(C)C)cc2)SC1 | -4 | . | 1 | -2 | 0 | . | . | .
CCCCCCCCN1C(=O)[C@@H](CC(=O)N2CCN(C(=O)c3ccco3)CC2)C[C@@]2(C(=O)OC)C1=C[C@H](C(C)C)O[C@@H]2C1CC1 | 7 | . | 1 | 4 | 13 | . | . | .
Fc1ccc(NC(=S)NCCN2CCOCC2)cc1 | -2 | -1 | 0 | -2 | -1 | 3 | . | .
COc1ccc(C(=O)C(=O)N2CCC(c3ccccc3)CC2)cn1 | -2 | . | 0 | -5 | -5 | . | . | .
CCC(=O)Oc1ccc2c(C)cc(=O)oc2c1C | 1 | -3 | 422* | -165 | -493 | 1 | 697* | 675*
CCC(=NCCc1c(C)[nH]c2ccc(OC(F)(F)F)cc12)C1=C(O)CC(c2ccccc2)CC1=O (centres undefined) | 0 | 3 | 0 | 1 | 0 | 15 | . | .
CCOC(=O)N1CCN(C(=O)COc2ccc3c(c2)C(=O)CC(C)(C)O3)CC1 | -3 | -2 | 31* | i | i | 0 | 26* | 10* | K7 EDANS ctr=>70
O=C(NC(=S)Nc1cccc([N+](=O)[O-])c1)c1ccco1 | 1 | -5 | 0 | 1 | 4 | 6 | . | .
COC(=O)C1=C(C)N(Cc2ccccc2C(F)(F)F)C(=NCc2ccc(C(F)(F)F)cc2)NC1c1ccc(C(F)(F)F)cc1 (centres undefined) | 2 | . | 0 | -1 | 3 | . | . | .
CCOC(=O)c1cc(C)[nH]c(=O)c1C#N | -1 | -8 | 42* | i | i | 0 | 65* | 74*
Cc1cccn2c(=O)c(C=O)c(Cl)nc12 | 1 | 0 | 92* | -12 | -28 | 13 | 16* | 19*
O=C(COC(=O)c1ccccc1NCCO)NCCc1ccccc1 | -2 | 1 | 19* | -434 | i | -1 | 16* | 22*
O=C(Nc1ccc(F)cc1)C(c1ccccc1OC(F)(F)F)N1CCN(c2cccc(C(F)(F)F)n2)CC1 (centres undefined) | 4 | . | -1 | -1 | -10 | . | . | .
N#Cc1cccc(C(=O)Nc2ccc(S(=O)(=O)Nc3nccs3)cc2)c1 | 16 | -2 | 0 | -2 | 0 | 1 | . | .
Cc1cc(Nc2cccc(F)c2)nc(-c2ccccc2O)n1 | 31 | 30* | 197* | 2 | 13 | 26 | 13* | -69 | K7 EDANS ctr=>70
CCCS(=O)(=O)c1c(S(=O)(=O)CCC)c2cc(-c3ccncc3)ccn2c1C(=O)OC | 6 | 0 | 66* | i | i | 2 | 67* | 65*
COc1ccc2cc(-c3ccccc3)c(=O)oc2c1 | 2 | -1 | 23* | i | i | -5 | 82* | 74*
COC(=O)/C=C1\SC(=Nc2ccc(Cl)c(Cl)c2)NC1=O | 3 | -5 | 0 | 1 | -8 | 0 | . | .
Cc1cc(=O)oc2c3c(cc(OCC(=O)NCCC(=O)O)c12)OC(C)(C)CC3 | 2 | 0 | 40* | i | i | . | 64* | 64*
O=C(Nc1nccs1)c1cc(N2CCOCC2)nc2ccccc12 | 1 | 0 | 18* | -16 | -27 | 76* | 14* | 12*
CCNC(=O)CC1C(=O)N(CC)C(=S)N1NC(=O)c1ccccc1 (centres undefined) | -3 | 1 | 0 | -2 | -3 | -2 | . | .
CC(=O)Nc1cccc(/C(C)=N/NC(=O)c2ccc(O)cc2)c1 | -3 | -11 | 0 | -1 | 0 | 5 | . | .
COc1cc(NC(=O)COc2ccccc2Cl)ccc1NC(=O)c1cccs1 | 5 | -8 | 63* | -103 | -224 | 17 | 15* | 8.8* | K7 EDANS ctr=8.6*
SMILES | rCAG binder | NR3A LBD binder | KLK7 zymogen act | ADAM17 inh | ADAM10 inh | AHR act | KLK7 act conf | EDANS-DABCYL int | others
COc1cc2c(cc1OC)C(C1(O)CCCCC1)NCC2 (centres undefined) | -5 | 3 | 21* | -30 | -92 | . | 14* | 14*
Cc1cc(=O)oc2c3c(cc(OCC(=O)N[C@@H](Cc4ccccc4)C(=O)O)c12)OC(C)(C)CC3 | 24 | -2 | 32* | i | i | 0 | 41* | 25* | K7 EDANS ctr=>69
CN(c1ccccc1)S(=O)(=O)c1ccc(Cl)c(C(=O)OCC(=O)c2c(N)n(C)c(=O)n(C)c2=O)c1 | 9 | 3 | 0 | 2 | -3 | . | . | .
O=C(Cc1cn(Cc2ccccc2)c2ccccc12)Nc1ccc(Nc2cccnc2)c(Br)c1 | 15 | . | 0 | 2 | 3 | . | . | .
Cc1ccc(C(=O)NN=Cc2ccc3c(c2)OCO3)cc1 | 3 | -23 | 1 | -5 | -16 | . | . | .
COc1ccc(C2C(C(=O)Nc3cc(Cl)ccc3F)CCC(=O)N2c2ccc(OC)cc2)cc1 (centres undefined) | 0 | . | 0 | 4 | 7 | . | . | .
O=C(Nc1ccc2oc(=O)ccc2c1)c1ccco1 | 4 | -21 | 1 | -54 | -174 | -3 | . | .
CCCOc1cccc(C(=O)NCCNC(=O)c2ccc(C)nc2)c1 | 0 | -1 | 0 | -1 | -7 | 4 | . | .
C=CCn1c(SCC(=O)C(C)(C)C)nnc1-c1ccc(Cl)cc1 | -3 | . | 0 | 1 | -3 | . | . | .
COC(=O)C(C)Oc1ccc2cc(-c3ccccc3)c(=O)oc2c1 (centres undefined) | -2 | -2 | 16* | i | i | 1 | 64* | 44* | K7 EDANS ctr=>70
Nc1ccc2nc3c(c(Cl)c2c1)CCCC3 | 2 | 1 | 14* | -65 | -194 | 1 | 1 | 1
CCC(=O)Nc1ccc(C(=O)CSc2nc3ccc(C)cc3[nH]2)cc1 | 11 | -11 | -1 | -2 | 1 | 34 | . | .
O=C(NCc1ccco1)/C(=C/c1ccc(C(F)(F)F)cc1)c1nc2ccccc2[nH]1 | 13 | -3 | 61* | -37 | -120 | 8 | 84* | 96*

Assay outcomes deposited in PubChem by several laboratories.
